Screening results (PubChem BioAssay)
This is a sample that favours compounds with a hit; in the whole collection about 3.4% have one here.
IMPase Li cell: cell-permeable IMPase inhibitors with lithium potentiation. CHO-M1 cells, IP1 TR-FRET (IP-One), carbachol + lithium. Potency, µM (titrated, usually from 59.4 µM), without a hit: at the highest dose activity, negative = IMPase inhibition, usual class: inhibitors. 210,000 tested, 0.35% active;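 also: IP1 builds up when IMPase is blocked and the TR-FRET signal falls; potency is read from the fitted curve at half-maximal effect; plate controls were basal vehicle for no effect and high inhibitor control for full effect; nearly all actives have a fitted effect of over 50% in size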
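Test compounds were applied to CHO-M1 cells previously cultured for 16–30 h at 2000 per well. A small lithium amount accompanied them; after 30 min at 37C, IP1 was quantified by TR-FRET.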
NPSR antagonist: blocks cAMP signaling of the human neuropeptide S receptor; Q6W5P4; CHO-NPSR cells, cAMP TR-FRET, antagonist mode; Potency, µM (titrated, usually from 38.3 µM), for the others: at the highest dose activity change, negative = inhibition, usual class: inhibitors; 220,000 tested, 1% active; AID 1461; also: potency is read from the fitted curve at half-maximal effect; % is scaled to controls: 0 for no effect and ±100 for the full control effect; nearly all actives have a fitted effect of over 50% in size
Target sequence (Q6W5P4 whole entry, looked up): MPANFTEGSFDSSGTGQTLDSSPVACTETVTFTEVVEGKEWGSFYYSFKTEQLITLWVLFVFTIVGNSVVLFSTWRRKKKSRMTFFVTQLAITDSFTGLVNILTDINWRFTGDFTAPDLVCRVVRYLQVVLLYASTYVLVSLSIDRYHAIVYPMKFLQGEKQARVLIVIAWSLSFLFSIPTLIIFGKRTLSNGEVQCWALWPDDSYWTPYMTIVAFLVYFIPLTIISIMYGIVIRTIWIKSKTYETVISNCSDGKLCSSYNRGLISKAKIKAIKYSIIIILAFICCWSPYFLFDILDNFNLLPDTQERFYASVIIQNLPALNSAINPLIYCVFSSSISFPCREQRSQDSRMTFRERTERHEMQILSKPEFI
IMPase inh: cell-permeable inhibitors of inositol monophosphatase (IMPase); P97697; CHO-M1 cells, IP1 accumulation, HTRF TR-FRET ratio; inhibition (IP1 accumulation), % at 46.1 µM; 120,000 tested, under 10 active; active = well fitted curve in the direction sought with a large enough effect in the signal ratio, not every such curve was filed as active; inconclusive = small, poorly fitted or top-dose-only effect, or a change in a side signal; inactive = no such curve, though single readings can be large or run the other way; the % refers to the signal ratio;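 also: cells stimulated with carbachol in lithium chloride buffer; plate controls were DMSO basal wells for no effect and reference inhibitor wells for full effect; higher means more IMPase inhibition seen as more IP1 and lower FRET ratio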
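In this qHTS, compounds (final up to 46 uM) act on CHO-M1 cells that are then activated through the M1 receptor with carbachol, in pH 7.4 buffer containing 50 mM LiCl, for 30 min. IP1 accumulation is quantified by the IP-One immunoassay.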
HTT ATP protect: cytoprotection in Huntington HTT-Q103 PC12 cell model | Potency, µM (series often up to 56.4 µM), without a hit: cytoprotection (ATP increase), most hits filed as activators | 230,000 tested, 0.14% active | PC12 HTT-Q103 induced, cytoprotection, ATP luminescence, 40 h; also: potency is read from the fitted curve at half-maximal effect; % of control where 0% means no effect; nearly all actives have a fitted effect of over 45% in size
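PC12 cells stably carrying ecdysone-inducible Htt exon 1 (Q103)–GFP were induced with 100 nM tebufenozide (final) alongside library compounds in a dose series. Cytoprotection was scored as retained ATP by ATPlite luminescence.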
HTT aggregate: mutant huntingtin aggregation inhibition | PC12 HttQ103-GFP aggregates, Acumen cytometry, 40 h | Potency, µM (series often up to 46.1 µM), without a hit: top-dose activity change, negative = inhibition, usual class: inhibitors | 220,000 tested, 1.1% active | AID 1688; also: potency is read from the fitted curve at half-maximal effect; % is scaled to controls: 0 for no effect and ±100 for the full control effect; nearly all actives have a fitted effect of over 60% in size
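Quantitative HTS on tebufenozide-induced (100 nM) PC12 cells stably expressing polyQ103 Huntingtin exon 1–GFP. Reduction of bright GFP aggregates, detected by laser scanning cytometry after lysis, identified actives across the titration.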
PNC inhibitor: inhibitors of perinucleolar compartment assembly; PC3M PTB-GFP, PNC prevalence imaging, 16 h; hits give low values; activity change (PNC), negative = inhibition, % at 10 µM; 140,000 tested, 3.1% active; AID 2417;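 active = readout at or below -70, meaning at least 70% loss of cells showing the perinucleolar compartment, a nuclear body marking cancer cells; inconclusive = readout between -30 and a set limit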;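 also: plate controls were DMSO wells for no effect and camptothecin positive control wells for full effect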
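PC3M cells stably expressing PTB-GFP, 750–1000 cells/well, treated 16 h at 37 °C with compound (23 nl of library stock), in duplicate. After paraformaldehyde fixation and Hoechst stain, imaged at 20x; PNC prevalence scored by image analysis.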
An asterisk follows results filed as active; ! = a repeat was not active; [ ] = another dose, or the depositor's remark. Unless noted, calls follow the shape of the dose curve; as a rule, active = well fitted curve in the direction sought with a large enough effect; inconclusive = small, poorly fitted or top-dose-only effect, or another doubt; inactive = no such curve, though single readings can be large; an effect the other way counts as inactive or inconclusive.

`CC1CCN(CC(=O)Nc2cccc(C(=O)Nc3cccc(C(F)(F)F)c3)c2)CC1` gave IMPase Li cell 4%, NPSR antagonist -14%, HTT ATP protect -12%[10 µM], HTT aggregate -15% and PNC inhibitor inconclusive.
C=CCOC(=O)C1=C(C)NC(C)=C(C(=O)OCC=C)C1c1cn(-c2ccccc2)nc1-c1ccco1 was read as IMPase Li cell -1%, NPSR antagonist -8%, HTT aggregate -22% and PNC inhibitor 11.
COc1ccc(-[n+]2c(C)cc(/C=C3\Sc4ccccc4N3C)cc2C)cc1 was read as IMPase Li cell 38%, NPSR antagonist inconclusive and HTT aggregate 1.1µM*.
Screening O=C(O)COC(=O)Cc1ccccc1Nc1c(Cl)cccc1Cl returned IMPase Li cell 0%, IMPase inh -2[20.6 µM], HTT ATP protect 4%[40.3 µM] and HTT aggregate 5%[20.6 µM].
O=C1c2ccccc2C(=O)c2c(Nc3ccc(CCO)cc3)ccc(O)c21 was read as NPSR antagonist inconclusive, HTT ATP protect 10%[10 µM] and HTT aggregate 17%[9.22 µM].
COc1ccccc1-c1cc(C(=O)N/N=C/c2sccc2C)c2ccccc2n1 was read as IMPase Li cell -14%[38.3 µM], NPSR antagonist -25%[46.1 µM], IMPase inh -1, HTT ATP protect -41%, HTT aggregate -11% and PNC inhibitor 11.
`COc1cccc(Cn2c(=O)c(C)nc3cnc(N4CCN(C)CC4)nc32)c1` gave IMPase Li cell 18% and HTT ATP protect -43%.
For Cc1ccc2[nH]c3c(=S)nc[nH]c3c2c1 the results were IMPase Li cell 13µM*, NPSR antagonist -54%, IMPase inh inconclusive, HTT ATP protect -4%[10 µM], HTT aggregate -19% and PNC inhibitor 8.
COCCOC(=O)c1c(C)oc2ccc(OCc3ccccc3)cc12 was read as IMPase Li cell -3%, NPSR antagonist -3%, HTT aggregate 1% and PNC inhibitor -114*.
COc1ccc(CCNC(=S)NC(=O)c2ccccc2)cc1OC was read as IMPase Li cell 15%[38.3 µM], NPSR antagonist -9%[46.1 µM], IMPase inh 0, HTT ATP protect -20%, HTT aggregate 12% and PNC inhibitor -101*.
Screening Cc1nn(C)c(C)c1CN(C)S(=O)(=O)c1ccc2ccccc2c1 returned IMPase Li cell 13%, NPSR antagonist -18%[46.1 µM], IMPase inh 13, HTT ATP protect inconclusive, HTT aggregate 7.9µM* and PNC inhibitor 14.
`Cc1cc(OCC(=O)NCC(C)C)cc(C)c1Br` gave IMPase Li cell -1%[38.3 µM], NPSR antagonist -14%[46.1 µM], IMPase inh 4, HTT ATP protect -21%, HTT aggregate -22% and PNC inhibitor 14.
`CC(C)CNC(=S)NC(=O)c1ccccc1Cl` gave IMPase Li cell -10%, NPSR antagonist 11%, HTT ATP protect 26%[10 µM], HTT aggregate 9% and PNC inhibitor -134*.
For O=c1[nH]cnc2c1ncn2C1CC(O)C(CO)O1 (stereo not drawn) the results were IMPase Li cell -2%.
Screening COc1ccc(CCNC(=S)N2CCC(Cc3ccccc3)CC2)cc1OC returned IMPase Li cell 21%, NPSR antagonist -24%, HTT ATP protect -63% and HTT aggregate 22µM*.
Screening O=C(c1ccc(F)cc1)C1CCN(CCn2c(=O)[nH]c3ccccc3c2=O)CC1 returned IMPase Li cell 35%, NPSR antagonist 1.6µM*!, IMPase inh 4, HTT ATP protect 35%[10 µM] and HTT aggregate 25%[9.22 µM].
Screening CN1CCN(CC2(O)CCN(S(=O)(=O)c3ccc(Cl)cc3)CC2)CC1 returned IMPase Li cell -2%, NPSR antagonist 3%, HTT ATP protect -29% and HTT aggregate 5%.
